High-throughput results (PubChem BioAssay)
SRC1 TRFRET art: TR-FRET artefact, counter-screen to PPARgamma/SRC-1 agonist assay | TR-FRET ratio at 8 µM | TR-FRET detection artefact counter-screen, emission ratio; active compounds read high | 0.34% of 99,000 active; in the data active = TR-FRET ratio above about 2300
SRC2 TRFRET art: flags TR-FRET format artefacts in PPARgamma SRC-2 recruitment agonist screen | TR-FRET artefact counter-screen; active compounds read high | TR-FRET ratio at 8 µM | 0.4% of 200,000 active
PPARg SRC-3 ag: PPARgamma-driven SRC-3 recruitment agonism. P37231. biochemical PPARgamma/SRC-3 coactivator recruitment assay. activation, % at 8 µM. 0.26% of 200,000 active; in the data active = activation above about 23%
Target sequence (P37231 whole entry, looked up): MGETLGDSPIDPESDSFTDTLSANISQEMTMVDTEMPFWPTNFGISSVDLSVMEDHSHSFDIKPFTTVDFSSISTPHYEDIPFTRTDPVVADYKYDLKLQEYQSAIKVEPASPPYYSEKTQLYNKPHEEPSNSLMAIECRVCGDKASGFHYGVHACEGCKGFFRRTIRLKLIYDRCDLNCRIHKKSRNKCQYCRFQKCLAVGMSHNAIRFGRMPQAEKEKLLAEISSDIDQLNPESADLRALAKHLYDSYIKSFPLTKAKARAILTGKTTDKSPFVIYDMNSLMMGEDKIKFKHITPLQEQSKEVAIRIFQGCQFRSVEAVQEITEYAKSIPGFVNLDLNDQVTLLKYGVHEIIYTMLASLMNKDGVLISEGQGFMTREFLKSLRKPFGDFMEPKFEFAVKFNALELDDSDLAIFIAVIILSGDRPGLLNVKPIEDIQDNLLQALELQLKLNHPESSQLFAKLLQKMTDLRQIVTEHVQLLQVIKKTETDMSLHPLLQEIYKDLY
PPARg SRC1 recr: PPARgamma-driven SRC-1 recruitment agonism; 0.41% of 200,000 active; AID 631; PPARgamma-SRC-1 coactivator recruitment biochemical assay; P37231; activation, % at 8 µM; in the data active = activation above about 19%
SRC3 TRFRET art: counter-screen for PPARgamma SRC-3 recruitment agonists: TR-FRET artefact; TR-FRET ratio at 8 µM; PPARgamma/SRC-3 format; active compounds read high; AID 1048; 0.39% of 99,000 active
PPARg SRC-2 ag: agonists of SRC-2 recruitment by human PPARgamma; 0.34% of 200,000 active; PPARgamma LBD-SRC-2 recruitment, biochemical; activation, % at 8 µM; in the data active = activation above about 22%
PPARg SRC2 ag: human PPARgamma SRC-2 recruitment agonism, confirmation; shares compounds with PPARg SRC-3 ag; biochemical SRC-2 recruitment by PPARgamma; activation, % at 8 µM; 52% of 790 active; AID 1297; in the data active = activation above about 22%
PPARg SRC1 ag: human PPARgamma SRC-1 recruitment agonism, confirmation; shares compounds with PPARg SRC-3 ag; PPARgamma–SRC-1 coactivator recruitment biochemical assay; activation, % at 8 µM; 43% of 790 active; AID 1300; in the data active = activation above about 20%
PPARg SRC3 conf: human PPARgamma SRC-3 recruitment agonism, confirmation. 29% of 790 active. biochemical PPARgamma-SRC-3 coactivator recruitment, agonist mode. activation, % at 8 µM. shares compounds with PPARg SRC-3 ag; in the data active = activation above about 24%
Each line names hits and unclear results; the compound was inactive in the other large screens (follow-up assays come after a bar, where shown). Rows were chosen to be rich in hits. Some 0.84% of all compounds tested hit in one or more screens of this group. Rule as the data show it, unless noted: active = TR-FRET ratio above about 2000; inactive = the rest.

CCO[C@H]1OC(C(=O)N2CCN(Cc3ccc4c(c3)OCO4)CC2)=C[C@@H](c2ccccc2)[C@@H]1CCCO	none
Cc1ccc(/C=C/C(=O)Nc2ccc(N(C)C)cc2)o1	PPARg SRC1 recr 25, PPARg SRC-2 ag 25 | PPARg SRC2 ag inactive | PPARg SRC1 ag inactive | PPARg SRC3 conf inactive
Cc1cc(C(=O)OCC(=O)c2ccc3c(c2)OCCO3)c(C)o1	none (no result: SRC1 TRFRET art, SRC3 TRFRET art)
Cc1onc(-c2c(Cl)cccc2Cl)c1C(=O)N1C=CC(C(F)(F)F)=NCC1	none (no result: SRC1 TRFRET art, SRC3 TRFRET art)
CCOC(=O)c1sc(N2C(=O)C(O)=C(C(=O)c3ccco3)C2c2ccccc2)nc1C (stereo not drawn)	none (no result: SRC1 TRFRET art, SRC3 TRFRET art)
Cc1ccc(NS(=O)(=O)c2cc(C(=O)NCCSc3ccc(C)cc3)ccc2C)cc1	PPARg SRC1 recr 19.5 (no result: SRC1 TRFRET art, SRC3 TRFRET art) | PPARg SRC2 ag inactive | PPARg SRC1 ag inactive | PPARg SRC3 conf inactive
Cc1ccc(C)n1-c1ccc(-c2nnc3n2CCCCC3)s1	PPARg SRC1 recr 27 (no result: SRC1 TRFRET art, SRC3 TRFRET art) | PPARg SRC2 ag 23 | PPARg SRC1 ag 22 | PPARg SRC3 conf inactive
CC(C)(C)N(CC#CCC1(O)c2ccccc2-c2ccccc21)CCO	none
OCCSc1ncnc2c1oc1ccccc12	PPARg SRC-2 ag 23 (no result: SRC1 TRFRET art, SRC3 TRFRET art) | PPARg SRC2 ag 28 | PPARg SRC1 ag 22 | PPARg SRC3 conf inactive
COc1ccc2oc(C(=O)CCC(=O)O)c(N)c2c1	none (no result: SRC1 TRFRET art, SRC3 TRFRET art)
O=C(CSc1ncnc2c1oc1ccccc12)NCc1ccco1	SRC2 TRFRET art 3393, PPARg SRC-3 ag 107, PPARg SRC1 recr 92, PPARg SRC-2 ag 92 (no result: SRC1 TRFRET art, SRC3 TRFRET art) | PPARg SRC2 ag 65 | PPARg SRC1 ag 47 | PPARg SRC3 conf 44
O=C(c1ccccc1)N1CCSc2sccc2C1=O	SRC1 TRFRET art 2582, SRC2 TRFRET art 2115, SRC3 TRFRET art 2052, PPARg SRC-2 ag 29 | PPARg SRC2 ag 39 | PPARg SRC1 ag 32 | PPARg SRC3 conf 24
CCCCCCCC(=O)N/N=C/c1cccnc1	PPARg SRC1 recr 20 (no result: SRC1 TRFRET art, SRC3 TRFRET art) | PPARg SRC2 ag inactive | PPARg SRC1 ag inactive | PPARg SRC3 conf inactive
COc1ccc(C2C(C(=O)c3ccco3)=C(O)C(=O)N2c2nnc(C)s2)cc1 (stereo not drawn)	SRC1 TRFRET art 2503, SRC2 TRFRET art 2089, PPARg SRC1 recr 25.4, SRC3 TRFRET art 2261 | PPARg SRC2 ag 30.9 | PPARg SRC1 ag 25.0 | PPARg SRC3 conf inactive
COc1ccc(-c2nn(CC(=O)Nc3ccc(Cl)c(Cl)c3)c(=O)c3ccccc23)cc1	SRC2 TRFRET art 2357, PPARg SRC1 recr 19 (no result: SRC1 TRFRET art, SRC3 TRFRET art) | PPARg SRC2 ag inactive | PPARg SRC1 ag inactive | PPARg SRC3 conf inactive
CC(C)Sc1nc2sc3c(c2c2nnc(SCC(=O)NCc4ccco4)n12)CCCC3	PPARg SRC1 recr 19.3 (no result: SRC1 TRFRET art, SRC3 TRFRET art) | PPARg SRC2 ag inactive | PPARg SRC1 ag inactive | PPARg SRC3 conf inactive
Cn1cccc1C(=O)NC(=O)COC(=O)c1ccccc1Sc1ccccc1C#N	SRC2 TRFRET art 3090, PPARg SRC-3 ag 29.3, PPARg SRC1 recr 24.1, PPARg SRC-2 ag 21.8 (no result: SRC1 TRFRET art, SRC3 TRFRET art) | PPARg SRC2 ag inactive | PPARg SRC1 ag inactive | PPARg SRC3 conf inactive
COc1c(C)cccc1C(=O)NC(=S)Nc1cccc2nsnc12	SRC1 TRFRET art 2682, SRC2 TRFRET art 2472, PPARg SRC-3 ag 36.2, PPARg SRC1 recr 38.6, SRC3 TRFRET art 2881, PPARg SRC-2 ag 30.0 | PPARg SRC2 ag 90.4 | PPARg SRC1 ag 70.7 | PPARg SRC3 conf 60.4
CCn1cc(/C=C/C(=O)Nc2c(C)nn(Cc3ccccc3C)c2C)cn1	none
CC1(C)C(C=C(Cl)Cl)C1C(=O)N1CCN(c2ccccc2)CC1 (stereo not drawn)	none (no result: SRC1 TRFRET art, SRC3 TRFRET art)
NC12CC3CC(C1)CC(CO)(C3)O2	none
COc1ccc2c(c1)O[C@@H](c1cccc(C(F)(F)F)c1)[C@H](OC(=O)N[C@H]1CCCc3ccccc31)C2=O	PPARg SRC-2 ag 24.5 | PPARg SRC2 ag inactive | PPARg SRC1 ag inactive | PPARg SRC3 conf inactive
N#CCCSc1ncnc2c1oc1ccccc12	SRC2 TRFRET art 2279, PPARg SRC-3 ag 36, PPARg SRC1 recr 20, PPARg SRC-2 ag 41 (no result: SRC1 TRFRET art, SRC3 TRFRET art) | PPARg SRC2 ag 31 | PPARg SRC1 ag 21 | PPARg SRC3 conf inactive
COc1ccc(N2CCN(C(=O)Cn3c(=O)[nH]c4ccsc4c3=O)CC2)cc1	none
O=C(c1ccco1)N1N=C(c2ccc(Cl)cc2)CC1(O)C(F)(F)F (stereo not drawn)	none
Cc1cc2c(N=O)c(NO)ccc2[nH]1	PPARg SRC-3 ag 30 (no result: SRC1 TRFRET art, SRC3 TRFRET art) | PPARg SRC2 ag inactive | PPARg SRC1 ag inactive | PPARg SRC3 conf inactive
O=C(CSc1ncnc2c1oc1ccccc12)N1CCCc2ccccc21	SRC2 TRFRET art 1981, PPARg SRC-3 ag 39, PPARg SRC-2 ag 40 (no result: SRC1 TRFRET art, SRC3 TRFRET art) | PPARg SRC2 ag 31 | PPARg SRC1 ag 24 | PPARg SRC3 conf inactive
O=C(Cc1ccc(F)cc1)Nc1ccc(S(=O)(=O)N2CCCCC2)cc1	none
COc1ccc(C2C(C(=O)c3cccs3)=C(O)C(=O)N2c2nnc(C)s2)cc1OC (stereo not drawn)	none (no result: SRC1 TRFRET art, SRC3 TRFRET art)
COc1ccccc1OCC(=O)Nc1nnc(-c2ccco2)s1	SRC2 TRFRET art 2199, PPARg SRC-3 ag 35, PPARg SRC1 recr 28, PPARg SRC-2 ag 31 (no result: SRC1 TRFRET art, SRC3 TRFRET art) | PPARg SRC2 ag 24 | PPARg SRC1 ag 21 | PPARg SRC3 conf inactive
NC(=O)c1sc2nc(-c3ccco3)ccc2c1N	PPARg SRC-3 ag 30 (no result: SRC1 TRFRET art, SRC3 TRFRET art) | PPARg SRC2 ag inactive | PPARg SRC1 ag inactive | PPARg SRC3 conf inactive
CC(C)(C)NC(=O)CSc1nc(-c2ccc(F)cc2)cs1	none
CCC(=O)Nc1cccc(-c2nc3ccccc3c(=O)o2)c1	PPARg SRC1 recr 19 (no result: SRC1 TRFRET art, SRC3 TRFRET art) | PPARg SRC2 ag inactive | PPARg SRC1 ag inactive | PPARg SRC3 conf inactive
CCOc1ccc(C2C(C(=O)c3ccco3)=C(O)C(=O)N2CCCn2ccnc2)cc1 (stereo not drawn)	none (no result: SRC1 TRFRET art, SRC3 TRFRET art)
COc1ccc2nc(SC)c(C#N)cc2c1	PPARg SRC-3 ag 27, SRC3 TRFRET art 2738 | PPARg SRC2 ag 75 | PPARg SRC1 ag 58 | PPARg SRC3 conf 43
